Measured values reported in PubChem BioAssay AID623957 (NMMLSC, 2012).
Active and inactive are the calls of the source.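 The calls were made as follows: active = compounds whose fitted half-maximal concentration for lowering the signal is under 100 µM; inactive = the rest.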

Assay: compound effect on K562 vector-control line – cell-based, flow cytometry, cherry pick set 1, counter-screen for ABCB6 inhibitor project, dose response (AID 623957)
Conditions: K562 vector-only cells, flow cytometry fluorescence, 1 h; series mostly up to 100 µM
For `CCOC(=O)N1CCN(CC(=O)Nc2ccc(C)cc2)CC1`, the outcome was “inactive”.
For `CN1CCN(C(=O)CCc2nnc3ccc(N4CCC5(CC4)OCCO5)nn23)CC1`, the outcome was “inactive”.
In the case of `Cc1cccc(NC(=O)c2nc(S(=O)(=O)Cc3ccccc3)ncc2Cl)c1`, the outcome is reported as “inactive”.
With `CCOCCCNC(=O)CCc1nnc2ccc(N3CCCCC3)nn12` the outcome was “inactive”.
With `CC1CCN(c2ccc3nnc(CCC(=O)NC(C)C)n3n2)CC1` the outcome was “inactive”.
With `CCCNC(=O)CCc1nnc2ccc(N3CCC(C)CC3)nn12` the outcome was “inactive”.
For `CCN(CC)CCNC(=O)CCc1nnc2ccc(N3CCC(C)CC3)nn12`, the outcome was “inactive”.
In the case of `CCN(CC)S(=O)(=O)c1cccc(-n2c(O)c(C=Nc3ccccc3C(=O)O)c3ccccc3c2=O)c1`, the outcome is reported as “inactive”.
For `COC(=O)c1ccc(NC(=O)c2nc(S(=O)(=O)Cc3cccc(C)c3)ncc2Cl)cc1`, the outcome was “inactive”.
In the case of `COCCNC(=O)CCc1nnc2ccc(N3CCC(C)CC3)nn12`, the outcome is reported as “inactive”.
For `CC1CCN(C(=O)CCc2nnc3ccc(N4CCC5(CC4)OCCO5)nn23)CC1`, the outcome was “inactive”.
With `COCCCNC(=O)CCc1nnc2ccc(N3CCC(C)CC3)nn12` the outcome was “inactive”.
In the case of `COC(=O)C(NC(=O)CCc1nnc2ccc(N3CCCCC3)nn12)C(C)C` (centres undefined), the outcome is reported as “inactive”.
In the case of `Cc1cccc(CS(=O)(=O)c2ncc(Cl)c(C(=O)Nc3ccc(F)cc3)n2)c1`, the outcome is reported as “inactive”.
